What follows are sequences tested on VDR:RXRa (NR concentration 270 nM, RXRa partner concentration 90 nM) (assay: PBM binding z-score (relative to random genomic background probes); higher = stronger binding; sequences stand for … in GC…GCGATTGACAGCGTAGAATGAAGG).
Experimental: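 Protein-binding microarray (Agilent 4x180K custom design, double-stranded 60-nt probes: 5' GC cap, 34-nt variable region, 24-nt constant primer region; full probe sequence given). Purified or IVT nuclear receptor:RXRα heterodimers (3:1 NR:RXRα, mostly 270:90 nM) or homodimers were incubated for 1 h in PBS with 2% milk and no ligand, then detected with Alexa488 antibodies. Fluorescence from o1-orientation probes (~5 replicates averaged) was converted to z-scores against 500 random hg19 background probes. Variable regions are seed direct-repeat (DR0–DR5) sites, all their single-nucleotide variants and half-site ablations.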

Sequence	PBM binding z-score
CCTACTGGGCCATTCAGAGGTCATTCATCATATG	4.26
TCTGCTAGGTCAACGACGGTCAGCTAATCTGCTA	2
CAAACTAGGACACGAAAGGTCAAAGTCGAATGAC	4.78
TGACTGAGGTTATAAGATCAGGGAACGTTGCAAA	0.798
ACTTACGGGTCAACGAGGTTGTAGCACGCGTATA	7.54
CGTCAAAGTGCAACTAAGGTAACGTAAAGCACGC	0.866
ATCTCTAGGTAAGACTCAGTTGAGTGAAGAACGC	-0.0518
TCGAGTAGGTTAGGGGCATTCGGAATGGCGTCGA	0.55
ATCGAAAGGTCGTGAGCTGAGTATACAGAAAGGC	2.95
CGTCCAAGGTCAGAGAGGTCAATGAATGCCGAGT	7.79
GTACCAATGTGAATAGGTCGTTGATGAGTAGGCG	-0.000523
CAGCCGAGGTCAGGGCCAGTATAGGAGGAACGTT	3.64
TCTTGTAGATCAAAGATTAAGAAAGCCGAAGCCT	0.389
CCTAGCAGGCGAATCTGGGTCACTCAAGGCTTGA	-0.0504
TCATATAGGTAAATACTAGGTGAAAGTCCGATCT	1.19
ACTAGCAGGCCAAGTTTGGGTGACTCAAACAAAG	-0.388
CAAACTAGGCCACAGAGGTCAAAGTCCGTGCGTA	6.29
TCTAGTTGGTCACGGAGGTCACACAGGACGGGTA	5.94
TCTAGCAGGCCAGAGGGACACTCAAGAGGTACGG	-0.463
CCGACTGGCGCAAAGGTTACCATACTCAGTACGA	0.854

Sequence	PBM binding z-score
ATAAGTAGGTTATCGGGTCATTCAGTTTGCGCAT	5.16
AATTCAGGGTCATCGTAGGCCAGAGTACGCACAG	5.7
AGAACGAGGGCACGCTGAGTTGATATCAGAGTAG	2.02
AATACAGGGTCACTAGGCCAGACTAGGTACGAAT	4.22
GGGACTGGGGCATCAGCAGGTTACCATAACTTAA	0.674
CCGACTGGGGCAAGATTACCATAACGCACAGCCA	-0.621
TCTTGTAGATCAAAGGTTATGAAAGCCGAAGCCT	1.25
CCAGACATGTGAAAGGTAACTCAGTCTGGTACGC	0.207
GCTATTAGTTGAAAGGGCATCCGAATGATTCTCG	0.499
ATCTCTAGGTAACCAAGTTCATTGAATGCCGAAC	5.68
ACAGACCGGTGAGTGAAGGTAACTCAGCTGGACG	-0.63
CGGACTAGGTCAGAACAGGACAGTGAAGGATGAT	0.538
GGAACGAAGGCAAAGTTGATAGCATCTGTCGACG	-0.832
CAGCCTAGGTAAGGGCCAGTATAGGAGGAACGTT	-0.84
CAGCCTAGGTCGGGGCCAGTATAGGAGGAACGTT	-0.53
TCATATAGGTAAAGATGAAAGTCGAACGATATGA	0.437
CGAACTAGGTAATTGACAGGACAGTGAATAGTAA	-0.257
ATCGAAAGGTCGAAGGTGAATATACCCACCCGAA	3.08
AATACAGGGTCATCGTAGGACAGAGTACGCACAG	5.5
TCTGACAGGTGAAGGTAACTCAGGTACGCAGTCG	0.667

Source: the supplement of paper PMC6555819
